PAX8 reporter: inhibitors of PAX8 transcriptional activity in RMG-I cells; 360,000 compounds, 1.2% hits; RMG-I TPO-luciferase reporter, SteadyGlo, 24 h; inhibition, % at 12.6 µM;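 active means mean replicate inhibition at least 60% with every replicate also reaching 60%; inconclusive means only one of the two criteria is met; inactive means mean below 60% and not all replicates reaching 60%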;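 further: luciferase light reporting Pax8 driven TPO promoter activity; plate controls were median of neutral control wells for no effect and mitoxantrone controls for full effect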
EWS-Fli block: EWS/Fli transcriptional activity inhibition | A673 NR0B1-luciferase reporter, viability-normalised | inhibition, % at 12.6 µM | 350,000 compounds, 0.67% hits | AID 651661;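 active means mean inhibition of at least 50% after viability correction, with every replicate also passing that limit; inconclusive means mean reaches 50% but only one of two replicates passes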;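 further: firefly luciferase signal divided by Alamar Blue viability fluorescence both relative to DMSO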
CF NFkB inh: blocks PAF-induced NF-kB reporter in cystic fibrosis cells; 360,000 compounds, 0.86% hits; KKLEB NF-kB-GFP reporter, GFP fluorescence overnight; inhibition, % at 5 µM;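 active means at least 50% inhibition at 5 µM, scaled per plate between neutral and stimulator controls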;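 further: PAF is a Pseudomonas aeruginosa culture filtrate used as stimulus; plate controls were PAF-stimulated DMSO wells for no effect and unstimulated DMSO wells for full effect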
KKLEB tox: reduces viability of KKLEB cystic fibrosis airway cells | activity change (cytotoxicity), % at 5 µM | KKLEB CF airway cells viability, ATPlite luminescence, overnight; active compounds read low; cells stimulated with P. aeruginosa culture filtrate | 360,000 compounds, 0.36% hits;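 active means corrected activity change at or below -50% at 5 µM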
HIF-2a inh: blocks HIF-2a reporter activity | 786-0 RCC cells HIF-2a reporter, luciferase luminescence, overnight | inhibition, % at 18.8 µM | 360,000 compounds, 0.72% hits | AID 624352;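 active means inhibition of the luminescence signal of 40% or more relative to plate controls, in a single-dose primary screen at 18.75 µM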
Mdm2-MdmX confirm: confirmation of inhibitors of human Mdm2/MdmX interaction, set 2. shares compounds with HIF-2a inh. SaOS-2 split-luciferase Mdm2/MdmX complementation, luminescence. inhibition, % at 8 µM. 740 compounds, 99% hits;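 active means mean inhibition of the luminescence signal across two replicates at or above 26 percent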
Target sequence (O15151 whole entry, looked up): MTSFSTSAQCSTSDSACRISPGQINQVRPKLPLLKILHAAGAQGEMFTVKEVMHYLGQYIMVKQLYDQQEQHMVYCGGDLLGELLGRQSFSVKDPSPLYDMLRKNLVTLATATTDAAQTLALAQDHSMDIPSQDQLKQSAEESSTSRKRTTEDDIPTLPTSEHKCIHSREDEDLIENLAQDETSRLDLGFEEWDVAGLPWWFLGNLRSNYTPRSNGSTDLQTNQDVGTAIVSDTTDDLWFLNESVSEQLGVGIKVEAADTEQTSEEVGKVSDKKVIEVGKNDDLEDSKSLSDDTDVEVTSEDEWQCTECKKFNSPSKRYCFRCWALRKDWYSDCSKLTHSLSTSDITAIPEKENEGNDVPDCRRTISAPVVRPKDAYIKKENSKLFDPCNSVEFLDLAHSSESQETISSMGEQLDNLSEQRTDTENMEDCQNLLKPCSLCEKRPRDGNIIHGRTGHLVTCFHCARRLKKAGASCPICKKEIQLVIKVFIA
Target sequence (Q00987 whole entry, looked up): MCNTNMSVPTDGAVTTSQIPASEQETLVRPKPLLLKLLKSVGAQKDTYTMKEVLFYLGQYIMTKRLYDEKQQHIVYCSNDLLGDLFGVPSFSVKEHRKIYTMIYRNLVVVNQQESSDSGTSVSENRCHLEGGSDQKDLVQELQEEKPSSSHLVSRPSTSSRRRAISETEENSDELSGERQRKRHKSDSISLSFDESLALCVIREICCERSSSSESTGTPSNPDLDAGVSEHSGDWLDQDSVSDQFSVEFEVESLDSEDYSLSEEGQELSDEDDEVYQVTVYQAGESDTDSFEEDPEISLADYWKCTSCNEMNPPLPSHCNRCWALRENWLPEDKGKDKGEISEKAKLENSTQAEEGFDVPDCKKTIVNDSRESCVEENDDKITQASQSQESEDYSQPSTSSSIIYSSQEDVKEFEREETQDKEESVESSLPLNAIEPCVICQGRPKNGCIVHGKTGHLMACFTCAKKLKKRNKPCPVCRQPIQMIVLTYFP
HIF-2a conf: HIF-2a inhibition, single concentration confirmation. shares compounds with HIF-2a inh. 786-0 RCC cells, HIF-2a luciferase reporter luminescence, overnight. inhibition, % at 18.8 µM. 1,800 compounds, 56% hits. AID 651580;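 active means mean inhibition across four replicates of at least 40 percent at the single tested concentration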
HIF-1a cs: HIF-1a inhibition counter-screen for HIF-2a hits. shares compounds with HIF-2a inh. MiaPaCa-2 HIF-1a luciferase reporter, desferoxamine, overnight. inhibition, % at 18.8 µM. 1,800 compounds, 72% hits. AID 651589;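 active means mean inhibition of the reporter signal across four replicates at the single tested dose of 50% or more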
Active calls of the source: *; u = inconclusive; x = no result given. An excerpt weighted towards active compounds, which were near 2.1% of everything screened.

SMILES | PAX8 reporter | EWS-Fli block | CF NFkB inh | KKLEB tox | HIF-2a inh | HIF-2a conf | HIF-1a cs | others
CCOC(=O)CSCc1nc(-c2ccc(Cl)cc2)oc1C | 2 | 26 | 2 | 1 | 50* | 54* | 44
S=C(Nc1cc(Cl)cc(Cl)c1)NC1CCN(Cc2ccccc2)CC1 | 20 | x | 31 | -29 | 42* | 12 | 107*
Cn1c(=O)[nH]c(=O)c2[nH]c(N(Cc3ccccc3)Cc3ccccc3)nc21 | x | x | -3 | 1 | 41* | 11 | -7
COc1ccc(C(=O)CCN2CCCCCC2)cc1 | x | -2 | 7 | 8 | 9 | x | x
C[C@@H]1CN([C@@H](C)CO)C(=O)Cc2cc(NC(=O)Nc3ccc4c(c3)OCO4)ccc2O[C@H]1CN(C)C(=O)Nc1ccccc1 | -14 | -14 | x | x | x | x | x
CCCn1c(C)cc(C(=O)COC(=O)c2ccc[nH]c2=O)c1C | -15 | x | -5 | -10 | 42* | 36 | 14
COc1cc(SC#N)ccc1N=Cc1c(C)[nH]n(-c2ccc(Cl)cc2)c1=O | x | x | -13 | 9 | 12 | x | x
C[C@@H]1CCCCO[C@H](CN(C)S(=O)(=O)c2cn(C)cn2)[C@@H](C)CN([C@@H](C)CO)C(=O)c2cc(NS(=O)(=O)c3cccs3)ccc2O1 | -27 | 0 | x | x | x | x | x
CN(C)S(=O)(=O)c1cccc(C(=O)OCC(=O)c2c(N)n(C)c(=O)n(C)c2=O)c1 | 7 | 1 | -4 | 2 | 41* | -10 | -8
CCOc1cc(CNCCc2ccc(S(N)(=O)=O)cc2)ccc1OCc1ccc(Cl)cc1 | x | x | -7 | -45 | 86* | 3 | 102*
NS(=O)(=O)c1ccc(Sc2nc3ccccc3s2)c([N+](=O)[O-])c1 | 78* | 25 | 82* | -53* | 16 | x | x | Mdm2-MdmX confirm=97*
COc1ccc([N+](=O)[O-])c(S(=O)(=O)c2ccc(Cl)cc2)n1 | 82* | 20 | 102* | -47 | 60* | 75* | 62* | Mdm2-MdmX confirm=103*
COC(=O)c1sc(NC(=O)c2ccncc2)nc1C | -4 | -5 | -9 | -9 | -12 | x | x
Cc1noc2ncnc(Sc3c(Cl)cccc3Cl)c12 | x | x | 16 | 6 | 43* | 23 | 95*
C[C@@H]1CCCCO[C@@H](CN(C)Cc2ccncc2)[C@H](C)CN([C@H](C)CO)C(=O)c2cc(NC(=O)Nc3ccccc3)ccc2O1 | 14 | x | x | x | x | x | x
O=C1C(Nc2ccccc2)=C(NS(=O)(=O)c2ccccc2)C(=O)c2ccccc21 | 9 | x | 31 | 14 | -4 | x | x
c1csc(C2=Nn3c(nnc3-c3ccncc3)SC2)c1 | x | x | 66* | -16 | -1 | x | x | Mdm2-MdmX confirm=93*
CCCCC(=O)NC(c1ccco1)c1cc(Cl)c2cccnc2c1O (stereo not given) | 54 | 47 | 21 | -12 | 35 | x | x
CCCCOC(=O)c1ccc(NC(=S)NC(=O)c2c(Br)c(C)nn2C)cc1 | 41 | 17 | 7 | -3 | 46* | 56* | 19
COc1ccccc1[C@@]1(C)ON(c2ccccc2C(F)(F)F)C1=O | 34 | 24 | 45 | 1 | 66* | 24 | 101*
CCC(CO)Oc1cc(NCc2ccc(O)cc2)c2ncn(C(C)C)c2c1 (stereo not given) | 8 | 8 | 7 | -3 | 2 | x | x
CC(C)NC(=O)Nc1ccc2c(c1)C(=O)N(C)[C@H]1CC[C@H](CC(=O)Nc3ccc(F)cc3)O[C@@H]1CO2 | -3 | -2 | x | x | x | x | x
N#C/C(=C/c1ccc(C(=O)O)cc1)C(=O)Nc1ccccc1 | 5 | -7 | -14 | 0 | 8 | x | x
CCOC(=O)CNC(=O)CSc1ncnc2c1cnn2Cc1ccccc1 | x | x | 15 | -9 | 48* | 20 | 16
Cn1c(=O)n(C)c2cc(NC(=O)CCl)ccc21 | 0 | x | -80 | -3 | 51* | 23 | 81*
SMILES | PAX8 reporter | EWS-Fli block | CF NFkB inh | KKLEB tox | HIF-2a inh | HIF-2a conf | HIF-1a cs | others
C[C@@H]1CN([C@@H](C)CO)C(=O)c2cc(NC(=O)C3CCCCC3)ccc2O[C@H]1CN(C)Cc1ccc(Oc2ccccc2)cc1 | x | 16 | x | x | x | x | x
CCOC(=O)c1sc(NC(=O)c2cc(-c3ccc(C)cc3)nc3ccccc23)c(C#N)c1C | x | x | 50 | -62* | -8 | x | x | Mdm2-MdmX confirm=97*
Cc1cc(C)c(N=C2C(=O)Nc3ccccc32)c(C)c1 | -3 | 24 | -4 | 5 | 8 | x | x
CC=Cc1ccc2n(c1=O)C[C@@H]1[C@@H](CO)[C@H](C(=O)NCC3CC3)[C@H]2N1CCC (mixture of isomers) | -5 | -3 | x | x | x | x | x
CCNC(=O)C[C@H]1CC[C@H]2[C@H](COc3ccc(NC(=O)c4ccccc4Cl)cc3C(=O)N2C)O1 | -13 | -6 | x | x | x | x | x
CCOC(=O)/C(=C\c1ccc(Cl)cc1)c1nc2sc(C)c(C)c2c(=O)[nH]1 | -14 | x | 80* | -57* | 94* | 98* | 107*
CC(=O)[C@@]1(O)C(C)CC2C3C=C(C)C4=Cc5c(cnn5-c5ccccc5)C[C@]4(C)C3C(O)C[C@@]21C (stereo not given in full) | 32 | 50 | 88* | 9 | 67* | 34 | 95*
CCOC(=O)N1CCN(C(=O)C[C@@H]2C[C@@]3(C(=O)OCC)CCC=C3N(Cc3ccc(Cl)cc3Cl)C2=O)CC1 | 12 | 5 | x | x | -3 | x | x
COc1ccc2c(c1)-c1c(ssc1=S)C(C)(C)N2 | x | x | 81* | -34 | 24 | x | x | Mdm2-MdmX confirm=95*
COc1ccc2cc1Oc1ccc(cc1)C[C@H]1c3cc(c(OC)cc3CCN1C)Oc1c(OC)c(OC)cc3c1[C@H](C2)N(C)CC3 | 39 | 57* | 27 | -14 | 11 | x | x | Mdm2-MdmX confirm=102*
Cc1ccccc1-n1nnnc1Sc1nnnn1-c1ccccc1 | x | x | 78* | -69* | 49* | -15 | 100* | Mdm2-MdmX confirm=104*
CCOC(=O)Cc1csc(NC(=S)NC(=O)c2ccc([N+](=O)[O-])cc2)n1 | -5 | x | 15 | 8 | 63* | 71* | -14
CN(C)CC(=O)N1[C@H](CO)[C@@H](c2ccccc2)C12CN(Cc1cc(F)ccc1F)C2 | 6 | 2 | x | x | x | x | x
N#Cc1cccc2c1-c1ccccc1/C2=N/NC(N)=S | x | x | -167 | -8 | 48* | -9 | 32
Cc1ccc(OCc2ccc(C(=O)Nc3nc4ccccc4n3Cc3ccccc3)o2)c([N+](=O)[O-])c1 | 3 | x | 24 | -33 | 1 | x | x
COc1ccccc1-c1cc(NC=O)c2ncc(-c3cccc(C(F)(F)F)c3)n2c1 | 37 | -18 | 26 | -6 | -2 | x | x
C[C@@H](NC(=O)C[C@H]1C=C[C@@H](NC(=O)Nc2ccc3c(c2)OCO3)[C@@H](CO)O1)c1ccccc1 | -18 | -5 | x | x | x | x | x

Bioassay records (PubChem)
